Columns and labels:
Experiment in all cases: PBM binding z-score (relative to random genomic background probes); higher = stronger binding; sequences stand for … in GC…GCGATTGACAGCGTAGAATGAAGG
[1] = tested on: FXR:RXRa (NR concentration 270 nM, RXRa partner concentration 90 nM)
In short: (§1)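 Custom Agilent 4×180K protein-binding microarrays carried double-stranded probes, each with a 34-nt variable region. These regions held direct-repeat seeds, single-nucleotide variants, half-site ablations and random human genomic background sequences. Ligand-free nuclear receptor dimers were incubated on the arrays for 1 h, antibodies against each partner (one per run) detected binding, and scanned fluorescence was regression-normalized. Binding z-scores take the random background probes as reference.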

[2] = tested on: LXRa:RXRa (NR concentration 270 nM, RXRa partner concentration 90 nM)
In short: as §1

[3] = tested on: LXRa homodimer (NR concentration 270 nM)
In short: as §1

[4] = tested on: LXRb:RXRa (NR concentration 270 nM, RXRa partner concentration 90 nM)
In short: as §1

[5] = tested on: LXRb homodimer (NR concentration 270 nM)
In short: as §1

[6] = tested on: PPARa:RXRa (NR concentration 270 nM, RXRa partner concentration 90 nM)
In short: as §1

[7] = tested on: PPARg:RXRa (NR concentration 180 nM, RXRa partner concentration 90 nM)
In short: as §1

[8] = tested on: PPARg:RXRa 270nM:90nM, anti-RXR (NR concentration 270 nM, RXRa partner concentration 90 nM)
In short: as §1

[9] = tested on: PPARg:RXRa 30nM:10nM, anti-RXR (NR concentration 30 nM, RXRa partner concentration 10 nM)
In short: as §1

[10] = tested on: PPARg:RXRa 90nM:30nM, anti-RXR (NR concentration 90 nM, RXRa partner concentration 30 nM)
In short: as §1

Sequence | PBM binding z-score [1] | PBM binding z-score [2] | PBM binding z-score [3] | PBM binding z-score [4] | PBM binding z-score [5] | PBM binding z-score [6] | PBM binding z-score [7] | PBM binding z-score [8] | PBM binding z-score [9] | PBM binding z-score [10]
CTAACTAGGTCATCCAGGACAGTGAATACATTGA | 4.13 | 3.08 | 1.1 | 2.34 | 0.444 | 5.16 | 8.66 | 7.07 | 4.48 | 7.08
TCTTGTACATCAATAGAGGTTAAGAAAGTGCGCT | 0.725 | 3.49 | 0.473 | 1.79 | 0.532 | 1.82 | 0.201 | 1.72 | 3.01 | 2.08
TGAATGAGGTAATAAGATCAGGGAACGTTGCAAA | -0.101 | -0.238 | -0.404 | -0.279 | -0.0513 | 0.529 | 0.563 | 0.725 | 0.309 | 0.427
TCTATTGGTTGATTAGGGCAACCGAAACAGCGGA | 0.575 | 0.37 | -0.105 | 0.525 | 0.775 | 0.817 | 0.0989 | 1.86 | 3.2 | 2.59
TAGCCTAGGTCATGCGGGCCAGTGTAGTGTCGGC | 3.71 | 2.88 | -0.0482 | 1.38 | -0.348 | 3.17 | 1.5 | 2.27 | -0.122 | 1.26
TCTAGTTGGCCACGGAGGTCACACACGACGGGTA | 2.71 | 2.79 | 1.39 | 3.2 | 0.0016 | 3.68 | 2.32 | 2.96 | 2.82 | 2.84
CCTACTGGGCCAGCAGGTCATTGATATCAACGTT | 0.852 | 0.958 | 0.496 | 1.21 | -0.78 | 2.51 | 2.26 | 2.84 | 1.09 | 2.63
CCTACTGGGCCATCCGGTCATTGATATCAACGTT | 0.445 | 0.184 | 1.03 | 0.144 | 0.244 | 1.37 | 1.4 | 2.5 | 0.753 | 1.81
CTCGAAAGGTCGTGCTCAGCTGAGTATACCAAAC | 4.95 | 3.96 | -0.247 | 3.26 | 0.329 | 4.67 | 2.52 | 3.89 | 0.929 | 2.38
TCGAGTAGGTTAGCAATGGGGCATTCAGCTTTCT | -0.119 | 0.188 | -0.715 | 0.235 | -0.623 | 0.539 | -0.248 | 0.643 | 1.08 | 1.09
CGTCCAAGGTCAAGGTCAGTAAAAGAGACTCGAA | 7.33 | 5.66 | 1.22 | 4.68 | 0.908 | 5.72 | 6.21 | 5.92 | 2.62 | 4.87
GCGACTGGGGCATCAGAAGGTTACCATAACTTAA | -0.0561 | 0.0873 | -0.311 | 1.22 | -0.607 | 1.65 | 1.43 | 1.22 | -0.0101 | 0.461
TCGAGTAGCTTAGGGGCATTCAGAATGGCGTCGA | -0.301 | -0.0309 | -0.497 | 0.0994 | -1.06 | 0.246 | -0.362 | 0.211 | 0.569 | 0.263
CGAACTAGGTCATCCAGGACAGTGATTACATTGA | 4.19 | 2.8 | 0.631 | 2.2 | -0.108 | 4.62 | 7.63 | 6.33 | 3.95 | 5.79
ATCTCTAGGTAACAAGTTCATTGAAAGAGAGGAC | 1.22 | 1.89 | 1.5 | 1.8 | 1.27 | 2.75 | 2.82 | 3.03 | 1.55 | 2.63
TGATATAGGTAAAAGGTGAAAGTCGGTGTGGTAA | 1.72 | 1.59 | 0.194 | 1.96 | 0.256 | 5.88 | 9.54 | 8.88 | 8.67 | 9.7
ATCTCTAGGTACGACTCAGTTCAGTGAAGAACGC | 0.373 | 0.42 | 0.735 | 0.686 | 1.15 | 0.0584 | 0.161 | 0.105 | 0.235 | -0.098
CCTATTAGTTGACCATAAGGGCGACCGAAGCTCG | 0.484 | 0.482 | 0.301 | 0.554 | 0.545 | 0.197 | 0.29 | 0.138 | -0.288 | 0.134
ATATGTAGGTTAGCTGGGGTCATTTAGACTAGGC | 4.36 | 5.92 | 3.36 | 4.92 | 1.13 | 5.22 | 5.68 | 5.12 | 2.41 | 4.22
ACTATTAGTTGACTTAGGGGAACCGATACGACGC | 0.255 | 0.123 | 0.277 | 0.421 | 1.27 | 0.0304 | 0.951 | 0.244 | 0.351 | 0.326
CCTGCTAGGTCATGGTCAGCTGATCTACAGTATG | 4.51 | 2.68 | -0.139 | 2.21 | -0.492 | 3.96 | 3.02 | 3.1 | 0.862 | 2.09
TCTCGCAGGACACGAAAGGTCAGAGCTCGACATC | 2.57 | 3.8 | 2.98 | 3.17 | 0.477 | 3.71 | 1.25 | 2.76 | 2.41 | 2.44
GGGACTGGGGCAAAGCAGGTTACCATAAGGTTGG | 0.776 | 0.705 | 0.405 | 1.24 | 1.22 | 2.6 | 3.59 | 3.37 | 0.646 | 2.33
GCGACTGGGGCATCACCAGGTTACCATAACTTAA | -0.25 | -0.178 | -0.0644 | 0.637 | -0.712 | 1.02 | 1.1 | 0.672 | -0.379 | 0.216

— the supplement of paper PMC6555819
